From PubChem BioAssay (NCI)
About 83,000 compounds went through this panel and 20% of them were active in at least one assay; those are over-represented in the sample as a whole.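 The endpoint reported here, percent growth, reads 100 for growth as untreated, 0 for no net growth and -100 for all cells dead.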 Active and inactive are the calls of the source. The calls were made as follows: active = growth percent below 10; inactive = the rest.

Each molecule was assayed on HL-60(TB) leukemia (assay: NCI-60 one-dose screen, 48 h (100 = growth as untreated, 0 = no growth, -100 = all killed)). Conditions: 10 µM unless noted.

| Structure (SMILES) | growth |
| --- | --- |
| O=C(N/N=C/c1cccnc1)c1ccccc1Nc1cccc(C(F)(F)F)c1 | 64.8% (inactive) |
| O=C(Nc1cccc(Cl)c1)OCC(COC(=O)Nc1cccc(Cl)c1)(COC(=O)Nc1cccc(Cl)c1)[N+](=O)[O-] | 45% (inactive) |
| CC1(/C=N/NC(N)=S)NC(=O)NC1=O (stereo unspecified) | 86.8% (inactive) |
| COc1ccc(C2=NN(C(=O)c3cc(OC)c(OC)c(OC)c3)C(c3ccc(Cl)cc3)C2)cc1OC (stereo unspecified) | -54% (active) |
| CCc1ccc(Nc2cc(C)nc3nc(C)nn23)cc1 | -54.6% (active) |
| CC1=CC[C@@H]2C(C)(C)[C@@H](O)CC[C@@]2(C)[C@@H]1COc1ccc2ccc(=O)oc2c1 | 76.7% (inactive) |
| OCc1cccnc1 | 117% (inactive) |
| CCOC(=O)C1(Cc2ccccc2)CCN(Cc2cccc(OC)c2O)CC1 | -11.6% (active) |
| Nc1nc(N)c2[nH]cnc2n1 | 87.5% (inactive) |
| O=C(C[C@]1(O)C(=O)Nc2ccccc21)c1cccc(C(F)(F)F)c1 | 102% (inactive) |
| CC(C)c1cc(CNc2nc(Nc3cc(C4CC4)[nH]n3)cc(N3CCN(C)CC3)n2)on1 | -32.9% (active) |
| CCCCn1c(-c2ccc(F)cc2)nc2cc(OC)c(OC)cc2c1=O | 67.1% (inactive) |
| CN(C)CCCn1c(=O)c2ccccc2c2ccccc21 | 63.4% (inactive) |
| CC(=O)c1cc(O)c2ccccc2c1O | 63.9% (inactive) |
| NS(=O)(=O)c1ccc(-n2ncc(NC(=O)Nc3ccc(S(=O)(=O)Nc4nccs4)cc3)c2-c2ccccc2)cc1 | 92.5% (inactive) |
| O=C(C[n+]1cccc2cc(Cl)ccc21)c1ccc2c(c1)CCCC2 | -28.3% (active) |
